Data published in PubChem BioAssay AID1159580 (chemical genetic matrix, 2015).
The whole screen tested about 5,500 compounds, of which about 2,000 (36%) were called active. Roughly 18% stayed inconclusive and do not appear here. Cut-off read from the data, not from the text of the source: active = normalized growth mostly below about 0.91 (no sharp cut-off); inconclusive = no clear call, values can overlap the other calls; inactive = mostly above about 0.92. This is one part of the list.

Experiment: chemical genetic growth profiling, strain panel (AID 1159580);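 note: tested at 20 µM; growth read once vehicle control cultures reached saturation at 30 °C; 1 = growth at the plate median or of vehicle wells; lower values mean less growth of the strain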
Details: growth OD
[1] = S. cerevisiae deletion strains, locus YAL013W, strain DEP1, hits give low values
[2] = S. cerevisiae deletion strains, locus YDR150W, strain NUM1, hits give low values
[3] = S. cerevisiae deletion strains, locus YGR078C, strain PAC10, hits give low values
[4] = S. cerevisiae deletion strains, locus YJR075W, strain HOC1, hits give low values
[5] = S. cerevisiae deletion strains, locus YNL128W, strain TEP1, hits give low values
[6] = S. cerevisiae deletion strains, locus YNL322C, strain KRE1, hits give low values
[7] = S. cerevisiae deletion strains, locus YPL055C, strain LGE1, hits give low values
[8] = S. cerevisiae deletion strains, locus YPL241C, strain CIN2, hits give low values
[9] = S. cerevisiae deletion strains, locus YDL101C, strain DUN1, hits give low values
[10] = S. cerevisiae deletion strains, locus YHR030C, strain SLT2, hits give low values

Measured: normalized growth

N#C/C(=C\c1ccc(O)c(O)c1)C(=O)Nc1ccccc1
inactive: [1] 0.988 | S. cerevisiae deletion strains, locus YAL040C, strain CLN3, hits give low values 1 | S. cerevisiae deletion strains, locus YCL061C, strain MRC1 (second series), hits give low values 1.01 | [2] 0.996 | S. cerevisiae deletion strains, locus YDR363W, strain ESC2, hits give low values 1.05 | S. cerevisiae deletion strains, locus YER002W, strain NOP16, hits give low values 1.01 | [3] 1.05 | S. cerevisiae deletion strains, locus YGR229C, strain SMI1, hits give low values 0.966 | [4] 1.01 | S. cerevisiae deletion strains, locus YMR307W, strain GAS1, hits give low values 1 | [5] 1.04 | S. cerevisiae deletion strains, locus YNL175C, strain NOP13, hits give low values 1.03 | S. cerevisiae deletion strains, locus YNL197C, strain WHI3, hits give low values 1 | S. cerevisiae deletion strains, locus YNL224C, strain SQS1, hits give low values 1.03 | [6] 0.989 | S. cerevisiae deletion strains, locus YOR083W, strain WHI5 (second series), hits give low values 1.02 | [7] 1.01 | [8] 1.01

Cn1c([N+](=O)[O-])cnc1/C=C(\C#N)C(=O)Nc1ccc(F)cc1
active: S. cerevisiae deletion strains, locus YAR019C, strain CDC15, hits give low values 0.267 | S. cerevisiae deletion strains, locus YBL105C, strain PKC1, hits give low values 0.368 | S. cerevisiae deletion strains, locus YBR135W, strain CKS1, hits give low values 0.436 | S. cerevisiae deletion strains, locus YBR136W, strain MEC1, hits give low values 0.608 | S. cerevisiae deletion strains, locus YBR160W, strain CDC28, hits give low values 0.639 | S. cerevisiae deletion strains, locus YDL017W, strain CDC7, hits give low values 0.541 | S. cerevisiae deletion strains, locus YDL028C, strain MPS1, hits give low values 0.874 | [9] 0.852 | S. cerevisiae deletion strains, locus YDL214C, strain PRR2, hits give low values 0.37 | S. cerevisiae deletion strains, locus YDR226W, strain ADK1, hits give low values 0.642 | S. cerevisiae deletion strains, locus YDR477W, strain SNF1, hits give low values 0.104 | S. cerevisiae deletion strains, locus YER123W, strain YCK3, hits give low values 0.408 | S. cerevisiae deletion strains, locus YER133W, strain GLC7, hits give low values 0.3 | S. cerevisiae deletion strains, locus YFL029C, strain CAK1, hits give low values 0.542 | S. cerevisiae deletion strains, locus YFR019W, strain FAB1, hits give low values 0.262 | S. cerevisiae deletion strains, locus YFR028C, strain CDC14, hits give low values 0.2 | S. cerevisiae deletion strains, locus YGR040W, strain KSS1, hits give low values 0.139 | S. cerevisiae deletion strains, locus YGR052W, strain FMP48, hits give low values 0.305 | S. cerevisiae deletion strains, locus YGR092W, strain DBF2, hits give low values 0.118 | [10] 0.234 | S. cerevisiae deletion strains, locus YHR079C, strain IRE1, hits give low values 0.366 | S. cerevisiae deletion strains, locus YHR082C, strain KSP1, hits give low values 0.371 | S. cerevisiae deletion strains, locus YHR205W, strain SCH9, hits give low values 0.0146 | S. cerevisiae deletion strains, locus YIL147C, strain SLN1, hits give low values 0.741 | S. cerevisiae deletion strains, locus YJL095W, strain BCK1, hits give low values 0.149 | S. cerevisiae deletion strains, locus YJL157C, strain FAR1, hits give low values 0.346 | S. cerevisiae deletion strains, locus YJR016C, strain ILV3, hits give low values 0.436 | S. cerevisiae deletion strains, locus YJR066W, strain TOR1 (second series), hits give low values 0.116 | S. cerevisiae deletion strains, locus YJR066W, strain TOR1, hits give low values 0.207 | S. cerevisiae deletion strains, locus YKL048C, strain ELM1, hits give low values 0.168 | S. cerevisiae deletion strains, locus YKL067W, strain YNK1, hits give low values 0.43 | S. cerevisiae deletion strains, locus YKL101W, strain HSL1, hits give low values 0.157 | S. cerevisiae deletion strains, locus YKL193C, strain SDS22, hits give low values 0.399 | S. cerevisiae deletion strains, locus YKL203C, strain TOR2, hits give low values 0.119 | S. cerevisiae deletion strains, locus YLR113W, strain HOG1, hits give low values 0.319 | S. cerevisiae deletion strains, locus YLR133W, strain CKI1, hits give low values 0.111 | S. cerevisiae deletion strains, locus YLR403W, strain SFP1, hits give low values 0.0176 | S. cerevisiae deletion strains, locus YML070W, strain DAK1, hits give low values 0.28 | S. cerevisiae deletion strains, locus YMR001C, strain CDC5, hits give low values 0.438 | S. cerevisiae deletion strains, locus YMR205C, strain PFK2 (second series), hits give low values 0.139 | S. cerevisiae deletion strains, locus YMR277W, strain FCP1, hits give low values 0.347 | S. cerevisiae deletion strains, locus YNL006W, strain LST8, hits give low values 0.219 | S. cerevisiae deletion strains, locus YNL020C, strain ARK1, hits give low values 0.119 | S. cerevisiae deletion strains, locus YNL161W, strain CBK1, hits give low values 0.324 | S. cerevisiae deletion strains, locus YNL183C, strain NPR1, hits give low values 0.168 | S. cerevisiae deletion strains, locus YNL207W, strain RIO2, hits give low values 0.635 | S. cerevisiae deletion strains, locus YNL222W, strain SSU72, hits give low values 0.411 | S. cerevisiae deletion strains, locus YNL307C, strain MCK1 (second series), hits give low values 0.117 | S. cerevisiae deletion strains, locus YOL078W, strain AVO1, hits give low values 0.47 | S. cerevisiae deletion strains, locus YOL136C, strain PFK27, hits give low values 0.431 | S. cerevisiae deletion strains, locus YOR061W, strain CKA2, hits give low values 0.168 | S. cerevisiae deletion strains, locus YOR119C, strain RIO1, hits give low values 0.162 | S. cerevisiae deletion strains, locus YOR231W, strain MKK1, hits give low values 0.418 | S. cerevisiae deletion strains, locus YOR329C, strain SCD5, hits give low values 0.372 | S. cerevisiae deletion strains, locus YPL031C, strain PHO85, hits give low values 0.104 | S. cerevisiae deletion strains, locus YPL153C, strain RAD53, hits give low values 0.112 | S. cerevisiae deletion strains, locus YPL204W, strain HRR25, hits give low values 0.109 | S. cerevisiae deletion strains, locus YPL209C, strain IPL1, hits give low values 0.476 | S. cerevisiae deletion strains, locus YPL256C, strain CLN2, hits give low values 0.448 | S. cerevisiae deletion strains, locus YPR025C, strain CCL1, hits give low values 0.403
inactive: S. cerevisiae deletion strains, locus YDL108W, strain KIN28, hits give low values 0.92 | S. cerevisiae deletion strains, locus YDR052C, strain DBF4, hits give low values 0.936 | S. cerevisiae deletion strains, locus YFL009W, strain cdc4, hits give low values 0.913 | S. cerevisiae deletion strains, locus YPR106W, strain ISR1, hits give low values 0.968

CN(C)/C=C(\C#N)C(=O)Nc1ccc(F)c(Cl)c1
inactive: [1] 0.971 | S. cerevisiae deletion strains, locus YBR229C, strain ROT2, hits give low values 1.01 | S. cerevisiae deletion strains, locus YCL061C, strain MRC1, hits give low values 0.978 | [9] 0.981 | [2] 0.991 | S. cerevisiae deletion strains, locus YEL061C, strain CIN8, hits give low values 1.01 | [3] 0.992 | [10] 0.983 | S. cerevisiae deletion strains, locus YHR087W, strain rtc3, hits give low values 1.01 | S. cerevisiae deletion strains, locus YJR043C, strain POL32, hits give low values 0.97 | [4] 1.01 | S. cerevisiae deletion strains, locus YKL190W, strain CNB1, hits give low values 1.01 | S. cerevisiae deletion strains, locus YLR039C, strain RIC1, hits give low values 1.07 | S. cerevisiae deletion strains, locus YLR058C, strain SHM2 (second series), hits give low values 1.01 | S. cerevisiae deletion strains, locus YLR085C, strain ARP6, hits give low values 0.912 | S. cerevisiae deletion strains, locus YLR262C, strain YPT6, hits give low values 1.16 | S. cerevisiae deletion strains, locus YML094W, strain GIM5, hits give low values 0.988 | S. cerevisiae deletion strains, locus YMR219W, strain ESC1, hits give low values 1.01 | S. cerevisiae deletion strains, locus YMR263W, strain SAP30, hits give low values 1 | [5] 1 | S. cerevisiae deletion strains, locus YNL153C, strain GIM3, hits give low values 0.976 | S. cerevisiae deletion strains, locus YNL298W, strain CLA4 (second series), hits give low values 0.97 | [6] 1.02 | S. cerevisiae deletion strains, locus YNR030W, strain Alg12, hits give low values 1.01 | S. cerevisiae deletion strains, locus YOL006C, strain TOP1, hits give low values 0.965 | [7] 0.959 | [8] 0.977 | S. cerevisiae deletion strains, locus YPR135W, strain CTF4, hits give low values 0.991 | S. cerevisiae strains, strain wild type, hits give low values 1.01
